Measured values: PubChem BioAssay
Results with a measured potency or affinity are listed apart. Calls of active or inactive are those of the source.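 Rule for the calls: active = primary screen inhibitor hit that blocks the TRPC4 channel at some tested dose, yielding a dose curve; inactive = the rest.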

These molecules were tested against Short transient receptor potential channel 4 (Mus musculus) (UniProt Q9QUQ5) (assay: block of DAMGO-driven TRPC4 calcium entry – cell-based, HEK293 TRPC4/mu-opioid, Fluo-4 calcium, dose response (AID 434942)). Conditions: HEK293 TRPC4/mu-opioid cells, DAMGO-evoked Fluo-4 calcium ratio; series mostly up to 20 µM.
Sequence of Short transient receptor potential channel 4 (Mus musculus) (Q9QUQ5 whole entry, looked up): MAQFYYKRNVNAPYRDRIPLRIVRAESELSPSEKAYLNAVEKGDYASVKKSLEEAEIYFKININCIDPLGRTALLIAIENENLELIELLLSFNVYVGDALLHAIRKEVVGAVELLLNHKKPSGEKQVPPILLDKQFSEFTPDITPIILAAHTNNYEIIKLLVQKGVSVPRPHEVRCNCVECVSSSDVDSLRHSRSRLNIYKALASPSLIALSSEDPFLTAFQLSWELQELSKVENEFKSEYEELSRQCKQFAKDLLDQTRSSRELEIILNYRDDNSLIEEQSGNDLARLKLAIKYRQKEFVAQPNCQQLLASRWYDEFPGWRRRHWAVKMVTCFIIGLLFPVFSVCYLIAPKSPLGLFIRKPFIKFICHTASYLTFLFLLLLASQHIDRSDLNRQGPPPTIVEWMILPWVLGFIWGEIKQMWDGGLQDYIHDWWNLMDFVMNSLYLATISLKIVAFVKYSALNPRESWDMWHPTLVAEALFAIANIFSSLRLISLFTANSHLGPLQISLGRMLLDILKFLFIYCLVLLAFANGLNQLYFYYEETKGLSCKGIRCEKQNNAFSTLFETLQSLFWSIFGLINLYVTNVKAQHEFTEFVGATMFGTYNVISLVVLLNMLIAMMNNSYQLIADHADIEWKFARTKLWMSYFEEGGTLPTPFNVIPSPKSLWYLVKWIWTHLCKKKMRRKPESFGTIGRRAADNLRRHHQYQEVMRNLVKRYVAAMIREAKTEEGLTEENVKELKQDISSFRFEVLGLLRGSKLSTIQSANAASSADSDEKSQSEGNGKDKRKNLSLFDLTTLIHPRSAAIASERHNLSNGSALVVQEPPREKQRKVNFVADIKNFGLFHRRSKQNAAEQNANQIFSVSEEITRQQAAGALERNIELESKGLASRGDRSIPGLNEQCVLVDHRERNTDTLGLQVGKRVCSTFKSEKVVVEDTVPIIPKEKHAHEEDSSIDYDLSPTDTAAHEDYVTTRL

outcome, inactive:
CCCc1nc2oc3c(NCCCN(C)C)ncnc3c2c2c1CCCC2
O=C(/C=C/c1ccc(Cl)cc1)N(Cc1ccccc1)C1CCS(=O)(=O)C1 (centres undefined)
COc1ccc(NS(=O)(=O)c2ccc3ccccc3c2)c2ncccc12
CN(C)S(=O)(=O)N1CCC(CCCC2CCN(S(=O)(=O)N(C)C)CC2)CC1
COc1cc(C2(c3ccc(O)c(OC)c3)C(=O)Nc3c(C)cc(Br)cc32)ccc1O
COC(=O)C(CC(=O)Nc1cc(C)ccc1C)Nc1ccccc1OC (centres undefined)
CC(C)CCc1noc(CN2CCN(c3ccc(Cl)cn3)CC2)n1
Cc1cc(OCCN2CCCC2)ccc1[N+](=O)[O-]
CSc1ccc(S(=O)(=O)NCC(=O)OCC(=O)N(C)Cc2ccccc2)cc1[N+](=O)[O-]
O=C(COC(=O)c1ccccc1C(=O)N1CCN(c2ccccc2)CC1)Nc1ccc(F)cc1
CCCCCCCCCC[n+]1cccc2c3ccccc3ccc21
Cc1nn(-c2cc(C(F)(F)F)ccc2Cl)c2nc(C(Cl)(Cl)Cl)[nH]c(=O)c12
Cc1cc2oc(C(=O)N(Cc3cccs3)C3CCS(=O)(=O)C3)cc(=O)c2cc1Cl (centres undefined)
CN(C)CCCN(C(=O)CCc1ccccc1)c1nc2ccc(F)cc2s1
Cc1ccc(C(=O)O)cc1N=Cc1cc(Br)cc(Br)c1O
N=c1c2c3c(sc2ncn1Cc1ccccc1)CCCC3
Cn1c2ccccc2c(=O)c2c(=O)n(-c3ccccc3)c(-c3ccc(C(C)(C)C)cc3)nc21
CCCNc1nc2ccccc2n2c(C)nnc12
CC(C)NS(=O)(=O)c1ccc(NC(=O)C(C)Oc2ccc(C(=O)c3ccccc3)cc2)cc1 (centres undefined)
O=C1C=CC(=O)N1CCNc1ncc(C(F)(F)F)cc1Cl
CCN1CCN(c2ccc(S(=O)(=O)N3CCCCC3)cc2NC(=O)c2cccc(F)c2)CC1
CCn1c2ccc(F)cc2c2nnc(NN)nc21
CCCN1Cc2cccc(C(=O)N3CCN(c4cc(Cl)ccc4C)CC3)c2C1=O
Cc1ccc2c(c1)C1CN(C)CCC1N2C(=S)NC(=O)c1ccc(Br)cc1 (centres undefined)
CCCCN(CC)CCCNC(=O)c1cc2cc3ccc(C)cc3nc2o1
COc1cc(NC(=O)CSc2ncnc3sc4c(c23)CCC(C)C4)c(C(=O)O)cc1OC (centres undefined)
CN(CCCNC(=O)CCCOc1cc(=O)n(C)c2ccccc12)Cc1ccccc1
O=S(=O)(NCC1NCCc2ccccc21)c1ccccc1 (centres undefined)
Cc1cc(C)c2c(=O)n(CC(=O)Nc3cccc(Cl)c3C)sc2n1
O=C(Nc1ccnn1C1CCN(Cc2cc3ccccc3[nH]2)CC1)C1CCOC1 (centres undefined)
CC(Oc1ccc(Cl)cc1Cl)C(=O)N(C)c1ccccc1 (centres undefined)
O=C(C1=C[C@H](c2ccc(C(F)(F)F)cc2)C[C@H](OCCCCO)O1)N1CCOCC1
O=C(O)CCCN1C(=O)/C(=C\c2ccc(-c3nc4ccccc4s3)o2)SC1=S
O=c1c2ccccc2nc(COc2ccccc2)n1/N=C/c1cc([N+](=O)[O-])ccc1O
O=C(CCN1CCN(Cc2ccccc2)CC1)Nc1cccc(Br)c1
O=C(NC1CCCC1)c1cc2ccccc2o1
Cc1cc(/C=N/NC(=O)c2cccc([N+](=O)[O-])c2)c(C)n1-c1ccc(Cl)cc1Cl
CCN(CC)c1ncnc2sc3c(c12)CCC3
CC(=O)c1nn(-c2cccc(Br)c2)cc1C(=O)c1cccc2ccccc12
